Assay outcomes (PubChem BioAssay)
Only some compounds are listed: those with a hit (about 7.9% of all), similar ones and a draw of the others.
HT1080NT lethal = qHTS for induction of synthetic lethality in tumor cells producing 2HG: qHTS for the HT-1080-NT fibrosarcoma cell line; HT-1080-NT fibrosarcoma viability, CellTiter-Glo ATP luminescence, 48 h; Potency, µM (top dose mostly 46.1 µM), inactives show top-dose activity, negative = less viability, usual class: cytotoxic; 1.6% of 360,000 active; AID 686970, 2013;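 also: NT is the 2HG producing partner of a matched IDH1 knockdown line; 0% = DMSO-treated cells and -100% = media-only wells without cells; nearly all actives have a fitted effect of over 55% in size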
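HT-1080-NT fibrosarcoma cells (2HG-overproducing), 750 cells/well in RPMI with 5% FBS, dosed after 2 h and incubated 48 h at 37C. CellTiter-Glo luminescence normalized to DMSO and no-cell wells; concentration-response curves fitted and classed.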
HT1080 IDH1KD tx = qHTS for induction of synthetic lethality in tumor cells producing 2HG: qHTS for the HT-1080-IDH1KD cell line | HT-1080 IDH1 knockdown viability, ATP luminescence, 48 h | Potency, µM (highest dose often 46.1 µM), for inactives: at the highest dose activity, negative = toxicity, actives largely listed as cytotoxic | 2% of 360,000 active | AID 686971, 2013;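 also: 0% = DMSO wells and -100% = cell-free medium wells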
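HT-1080-IDH1KD cells (IDH1 knocked down), 750/well in RPMI with 5% FBS, treated with compound 48 h at 37 degrees C. Viability by CellTiter-Glo luminescence, normalised to DMSO and no-cell wells; concentration-response curves classed.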
SW480 rereplic = A quantitative high throughput screen for small molecules that induce DNA re-replication in SW480 colon adenocarcinoma cells; 1.8% of 340,000 active; SW480 DNA re-replication, Hoechst DNA content imaging, 48 h; Potency, µM (titrated, usually from 46.1 µM), without a hit: at the highest dose re-replication activation, actives largely listed as activators; also: % of control where 0% means no effect; nearly all actives have a fitted effect of over 55% in size
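Image-based DNA-content assay: after two days of treatment, nuclei were labelled with the DNA dye Hoechst and imaged, and hits were compounds raising the count of nuclei showing high fluorescence intensity.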
KB-3-1 tox = qHTS assay for MDR1-selective chemotherapeutics: Primary screen using the parental adenocarcinoma cell KB-3-1; KB-3-1 viability, CellTiter-Glo ATP luminescence, 72 h; Potency, µM (top dose mostly 46.1 µM), usual class: cytotoxic; 1.4% of 400,000 active; also: % is scaled to controls: 0 for no effect and ±100 for the full control effect; nearly all actives have a fitted effect of over 60% in size
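Cells are dispensed, compounds pinned in, plates held at 37 °C for 72 h, then CellTiter-Glo is added and luminescence read after 10 minutes. Cell line: parental KB-3-1 in phenol-red-free DMEM, 10% FBS.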
KB-V1 MDR tox = qHTS assay for MDR1-selective chemotherapeutics: Primary screen using the drug-selected MDR subline cells KB-V1; KB-V1 MDR cells viability, CellTiter-Glo, 72 h; Potency, µM (series often up to 46.1 µM), hits mostly cytotoxic; 3.4% of 400,000 active; AID 1347076, 2019; also: % is scaled to controls: 0 for no effect and ±100 for the full control effect; nearly all actives have a fitted effect of over 60% in size
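KB-V1, DMEM (no phenol red) + 10% FBS; cpd pin-transferred, titration series; 72 h, 37 degrees C; CellTiter-Glo, luminescence. Data normalized, curve-fit.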
MCF10A rerep = A quantitative high throughput screen for small molecules that induce DNA re-replication in MCF 10a normal breast cells | MCF 10A DNA re-replication, Hoechst nuclear intensity, 48 h | Potency, µM (highest dose often 46.1 µM), inactives show at the highest dose activity, positive = re-replication, actives largely listed as activators | 2.9% of 350,000 active; also: % of control where 0% means no effect; nearly all actives have a fitted effect of over 50% in size
Active calls of the source: *; i = inactive; ? = inconclusive; · = no result given; [ ] = another dose, or the depositor's remark. Calls follow the shape of the dose curve; as a rule, active = well fitted curve in the direction sought with a large enough effect; inconclusive = small, poorly fitted or top-dose-only effect, or another doubt; inactive = no such curve, though single readings can be large; an effect the other way counts as inactive or inconclusive. Potency is read from the fitted curve at half-maximal effect.

SMILES	HT1080NT lethal	HT1080 IDH1KD tx	SW480 rereplic	KB-3-1 tox	KB-V1 MDR tox	MCF10A rerep
O=C(C1CC(=O)N(C2CCCC2)C1)N1CCN(c2ccccc2F)CC1 (stereo not given)	8%	-4%	-10%	i	i	1%
O=C(NC(=S)Nc1ccc(N2CCCCC2)cc1)c1ccco1	7.1µM*	14µM*	?	i	8.2µM*	?
C=CCNC(=O)/C(=C\c1ccco1)NC(=O)c1ccco1	17%	23%	0%	i	i	-3%
CNC(=S)Nc1ccc(-c2nc3ccc(C)cc3s2)cc1	?	2%	?	i	i	22µM*
Cc1cc(C(=O)N/N=C/c2c(CO)cnc(C)c2O)c2ccccc2n1	?	21µM*	?	?	i	?
COc1cc(-c2cnc3c(NC=O)cc(-c4ccccc4)cn23)cc(OC)c1OC	?	?	·	?	i	·
Cc1ccc(C)c(S(=O)(=O)N2CCN(C(=O)CCNS(=O)(=O)c3ccc(C)c(C)c3)CC2)c1	-9%	-25%	1%	?	2.9µM*	12%
Cc1nn(Cc2cccc(F)c2)c(C)c1NC(=O)c1c([N+](=O)[O-])c(C)nn1C	2%	19%	-2%	i	i	4%
C#C[C@]1(O)CCC2C3CCC4=CC(=O)CC[C@@H]4C3CC[C@@]21C (stereo not given in full)	12%	0%	-6%	?	2.9µM*	-4%
COc1ccc(C(C)(C)C)cc1NC(=O)c1cc(S(=O)(=O)N(C)C)ccc1N1CCCC1	-11%	-16%	1%	i	23µM*	8%
O=C(Nc1ccc(NC(=O)c2ccc3c(c2)OCCO3)cc1)c1ccccc1	16µM*	?	18%	i	?	3%
C=C[C@@H]1c2cc(C)ccc2N(S(=O)(=O)c2ccc(C)cc2)[C@H](c2ccc(C(=O)OC)cc2)C1(C#N)C#N	·	·	·	i	i	·
Cc1cc(OCC(O)CN2CCN(c3ccccn3)CC2)cc(C)c1Cl (stereo not given)	16µM*	?	-6%	i	i	?
O=C(O)[C@H](CC(=O)N1C[C@H]2CCCC[C@H]2C1)Cc1ccccc1	·	·	1%	·	·	1%
NC(=O)C1CCN(S(=O)(=O)c2cc3c(cc2Cl)NC(=O)CO3)CC1	·	·	·	i	i	·
COc1ccc(OC)c(/C=C/C(=O)N2CCCc3ccccc32)c1	-11%	-1%	10%	i	?	0%
Oc1ccc(C[C@H]2CN([C@@H](Cc3cccc(O)c3)CN3CCC[C@@H]3CN3C(=S)NC[C@@H]3Cc3ccccc3)C(=S)N2CC2CCCCC2)cc1	18µM*	23µM*	·	?	i	·
CC(=O)c1ccc(S(=O)(=O)NCCC(=O)OCC(=O)N(Cc2ccccc2)C(C)(C)C)cc1	-2%	-4%	-3%	i	21µM*	5%
O=C(NCc1ccc2c(c1)OCO2)c1ccc2c(c1)N(Cc1ccc(F)cc1)C(=O)c1ccccc1S2=O (stereo not given)	·	·	·	i	i	·
Cc1ccc(C)c(Cn2c3ccccc3c3cnn(CC(=O)NCCCN4CCCCC4)c(=O)c32)c1	?	?	23%	i	i	?
CC1CCc2cc(F)ccc2N1C(=O)CSc1nnc2c(n1)[nH]c1ccc(F)cc12 (stereo not given)	-29%	-29%	-3%	i	21µM*	17%
Cc1ccc(/C=C/C(=O)c2c(C)nc3ccccn23)cc1	?	-21%	?	18µM*	i	?
COc1ccc(-c2sc3cc4c(cc3c2-c2ccc(OCCN3CCCCC3)cc2)OCO4)cc1	-3%	1%	3%	i	i	?
Cc1ccc(N2C(=O)C(CC(=O)Nc3cccc(F)c3)N(CCc3ccccc3F)C2=O)cc1 (stereo not given)	·	·	·	i	i	·
COc1ccc(-c2nnc(NC(=O)c3ccc(S(=O)(=O)N4COCC4(C)C)cc3)o2)cc1	?	8.2µM*	?	?	?	18%[9.22 µM]
SMILES	HT1080NT lethal	HT1080 IDH1KD tx	SW480 rereplic	KB-3-1 tox	KB-V1 MDR tox	MCF10A rerep
CC(=O)n1cc([C@@H]2C=C(C(=O)NCc3ccccc3)O[C@H](OCc3ccc(CO)cc3)C2)c2ccccc21	-24%	-22%	-4%	i	i	13µM*
CC1(C(=O)Nc2ccc3nc[nH]c3c2)CCN1C(=O)C1(c2ccccc2)CCCC1 (stereo not given)	0%	21%	·	i	i	·
CCc1nc2ccc(C(=O)NCCOc3ccc(OC)cc3)cn2c1N(C)CCCc1ccccc1	?	-4%	·	?	i	·
CCC(C)Sc1ccc(-c2nc3cc(C)ccn3c2NC2CCCCC2)cc1 (stereo not given)	21µM*	?	?	?	?	?
O=c1c2c3c(sc2ncn1-n1cccc1)CCCCC3	-7%	-3%	1%	i	?	12%
CC(C)c1nn2c(=O)cc(COC(=O)C3CCCCC3)nc2s1	·	·	·	i	i	·
COc1ccc(NC(=O)Nc2cccc([N+](=O)[O-])c2)cc1Cl	-1%	-5%	-1%	i	15µM*	?
CCOc1ccc(C(=O)CCC(=O)N2CCN(c3ccc(O)cc3)CC2)cc1	-15%	?	?	i	i	14%
CCCCCOc1ccc(C(=O)CCN2CCOCC2)cc1	?	?	3%	i	i	?
O=C(CSc1nc(-c2ccccc2)c(-c2ccccc2)o1)N1CCOCC1	-16%	-19%	2%	?	?	16µM*
COC(=O)c1ccccc1NC(=O)C1CC(c2ccccc2O)=NO1 (stereo not given)	-2%	?	0%	i	i	-8%
Cc1ccc(-n2nc(C)c3nc(CCC(=O)Nc4cccc(F)c4)c(=O)n(C)c32)cc1	·	·	·	i	i	·
COc1cc(NC(=O)c2cc3c(=O)oc4ccc(C)cc4c3s2)cc(OC)c1OC	·	·	·	i	i	·
C/C(=N\NC(=O)c1c[nH]c2ccccc12)c1ccco1	2%	-5%	2.9µM*	i	i	2.3µM*
C(=C\c1ccccc1)/CN1CCN(C(c2nnnn2C2CCCCC2)C2CC2)CC1 (stereo not given)	?	?	·	i	18µM*	·
Cc1ccc(S(=O)(=O)c2cc3ccccc3oc2=O)cc1	-23%	?	-10%	?	i	?
O=[N+]([O-])c1ccc(Oc2cccc3cccnc23)c([N+](=O)[O-])c1	?	23µM*	?	i	21µM*	21µM*
